The values that follow come from ChEMBL document CHEMBL4888484, “Replenishing the malaria drug discovery pipeline: Screening and hit evaluation of the MMV Hit Generation Library 1 (HGL1) against asexual blood stage Plasmodium falciparum ,using a nano luciferase reporter read-out” (2022).

Hit rate of the full screen: of about 4,800 compounds, about 410 (8.5%) showed an effect of 50% or more. What follows is part of a selection rich in strong results, with near analogues and random picks from the rest.

The test system of the assay is Plasmodium falciparum. In words: Confirmatory screen in NF54 pLDH assay, in single point, at 2uM, 72h. Format: functional, Erythrocyte. Particulars: timepoint 72 hour.
As to `COc1ccc2nc(N3CN(Cc4ccccc4)CN(c4nc5ccc(OC)cc5s4)C3)sc2c1`, the “% Inhibition” value came out at 1%. Take `Cc1cc2ncn(CN3CC[C@@H](NC(=O)OC(C)(C)C)C3)c2cc1C`: the “% Inhibition” value is on record as -7%.

As to `O=C(Nc1nccnc1C(=O)O)c1ccc(Cl)cc1`, the “% Inhibition” value was 14%. With `Fc1cnc(OC2Cc3ccccc3C2)nc1` the figure was 57%. Consider `CCOc1ccc(-n2c(CN3CCN(C(=O)c4ccco4)CC3)nc3ccccc3c2=O)cc1`, for which the “% Inhibition” value was 14%. Consider `Cc1cc(Cn2c(=O)n(Cc3ccccc3)c3ccncc32)on1`, for which the “% Inhibition” value was 7%. `CCC(=O)N1CCN(c2cc(Nc3ccc(C)cc3)nc(C)n2)CC1`: the “% Inhibition” value stood at -1%. The value for `CC(C)c1cc(=O)[nH]c(-n2nc(C3CC3)cc2NC(=O)COc2ccc3ccccc3c2)n1` was 65%; that for `Cc1cccc(N2CCN(C(=O)CCC3=Nc4cc(C(F)(F)F)ccc4S(=O)(=O)N3)CC2)c1C` was 12%; that for `O=C(C1CC1c1ccccc1)N(c1ccc(F)cn1)C1CCOCC1` (stereo not given) was 7%. For the molecule `CC(=O)N1CC[C@H](CC(=O)N(C)Cc2ccccc2)C1`, the “% Inhibition” value is reported as 0%.

On to `O=S(=O)(c1ccc(F)c(Cl)c1)N1CC[C@H](Oc2ccncc2Cl)C1`, for which the “% Inhibition” value is reported as 89%. On to `COc1ccc(CN2CC[C@@H]3C(=O)NCCCCCCN(Cc4ccncc4)[C@@H]3C2)cc1Cn1ccnc1`, for which the “% Inhibition” value is listed as 37%. With `O=C1NC2(CCCC2)Nc2ccccc21` the figure was 2%. `Cn1c(=O)c2c(ncn2CC(=O)N(Cc2ccccc2)C2CC2)n(C)c1=O`: the “% Inhibition” value was 2%.

Consider `CC(C)c1ccc(Oc2cnn(-c3cccc(Cl)c3)c(=O)c2Nc2cccc(C(=O)NC3CC3)c2)cc1`, for which the “% Inhibition” value was found to be 54%.

As for `COc1ccc2ncc(=O)n(CCOc3ccccc3)c2c1`, the “% Inhibition” value is on record as 9%.

Take `Cc1ccccc1C(=O)Cc1ncc[nH]1`: the “% Inhibition” value worked out at 53%. The value for `C[C@@H](C(=O)NCCN1CCCCC1)N1C(=O)COc2ccc(C(=O)COc3ccccc3Cl)cc21` was -20%.

Take `COc1cccc(C(=O)C[n+]2cc(-c3ccc(Br)cc3)n(C)c2N)c1`: the “% Inhibition” value was 4%. With `Cn1cc(C(C(=O)O[C@@H]2C[C@@H]3CC[C@@]2(C)C3(C)C)c2cn(C)c3ccccc23)c2ccccc21` the figure was 3%; with `CCCCCn1c(NCc2cc(Cl)ccc2O)nc2ccccc21`, 21%. As for `CCn1nccc1C(=O)NC1CCN(c2nnc3ccc(Cl)cn23)CC1`, the “% Inhibition” value was 10%. With `CNC[C@H]1CCCN1C(=O)c1ccc(-c2noc(C(F)(F)F)n2)cc1` the figure was 12%. With `C[C@@H]1CN(CCN(C)C(=O)Nc2nc(C3CC3)cs2)C[C@H](C)O1` the figure was 9%; with `O=S1(=O)CCN(C2CCN(Cc3c(F)cccc3F)CC2)CC1`, 14%. For `O=C(NCCCN1CCOCC1)c1ccc(-c2cnc(NC3CCCCC3)nc2)cc1`, the “% Inhibition” value turned out to be -15%.

With `CC1CCN(c2nc3c(c(Oc4cccc(F)c4)n2)CN(Cc2ccccn2)CC3)CC1`, the “% Inhibition” value was 21%.

On to `COc1ccc(NC(=O)[C@@H](c2cc(OC)c(OC)c(OC)c2)N(Cc2ccccc2)C(=O)Cn2nnc3ccccc32)cc1`, for which the “% Inhibition” value is -15%.
